An excerpt weighted towards active compounds, which were near 32% of everything screened.
CYP2C9 act: increases human cytochrome P450 2C9 activity; P11712; recombinant CYP2C9, luciferin-H conversion, luminescence; active compounds read high; factor 1 = untreated enzyme, 0 = blocked; activation factor at 5 µM; actives 1.4% (n = 96,000); AID 1024;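 active means activation factor of 2 or more for CYP2C9 at a 5 µM dose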;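 further: 0 = sulfaphenazole-blocked wells and 1 = vehicle-only wells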
Target sequence (P11712 whole entry, looked up): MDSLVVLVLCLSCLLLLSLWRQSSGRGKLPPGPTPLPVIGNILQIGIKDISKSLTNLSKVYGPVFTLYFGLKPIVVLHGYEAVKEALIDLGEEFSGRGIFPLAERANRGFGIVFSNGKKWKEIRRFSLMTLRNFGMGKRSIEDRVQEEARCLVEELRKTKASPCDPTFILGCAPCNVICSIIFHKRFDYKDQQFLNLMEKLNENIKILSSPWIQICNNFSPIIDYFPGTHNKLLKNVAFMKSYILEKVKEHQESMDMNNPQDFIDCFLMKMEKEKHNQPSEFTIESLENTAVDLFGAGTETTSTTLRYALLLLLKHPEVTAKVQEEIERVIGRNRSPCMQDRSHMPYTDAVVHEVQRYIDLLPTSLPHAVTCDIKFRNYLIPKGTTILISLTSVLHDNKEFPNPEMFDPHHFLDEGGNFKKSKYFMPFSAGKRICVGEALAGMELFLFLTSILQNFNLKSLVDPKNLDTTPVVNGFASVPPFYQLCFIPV
CYP2C19 inh: blocks human cytochrome P450 2C19 | P33261 | CYP2C19 Supersomes, luciferin-H EGE luminescence, 30 min | inhibition, % at 5 µM | actives 21% (n = 96,000) | AID 778;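 active means CYP2C19 inhibition above a set limit at 5 µM in the primary screen, cut at about 50% in these data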;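 further: plate controls were negative control wells for no effect and 2.5 mM tranylcypromine positive control for full effect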
CYP2C9 inhib: blocks human cytochrome P450 2C9; P11712; CYP2C9 Supersomes, luciferin-H conversion, luminescence; inhibition, % at 5 µM; actives 20% (n = 96,000);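 active means blocking of liver enzyme CYP2C9 beyond about 50% at 5 µM, limit read from the data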
CYP2C19 activ: activators of human cytochrome P450 2C19; recombinant CYP2C19, luciferin-H EGE luminescence; active compounds read high; 0 = fully inhibited enzyme, 1 = untreated enzyme; activation factor at 5 µM; 96,000 tested, under 10 active; P33261;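 active means activation factor of at least 2 at 5 µM in the primary screen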;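 further: 0 = wells with 2.5 mM tranylcypromine and 1 = vehicle-only wells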
PostGolgi yeast: growth inhibition of a yeast mutant, post-Golgi transport screen. post-Golgi transport phenotypic cell assay. inhibition, % at 10 µM. actives 0.9% (n = 98,000);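 further: yeast cells grown in 1536-well plates; yeast grown about 18 h at 30C before absorbance read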
PostGolgi ctrl: inhibits growth of the yeast control strain; efflux-deficient yeast background strain, growth absorbance A615, 16 h; inhibition, % at 10 µM; actives 5% (n = 98,000); AID 738
Numbers without * were called inactive; · = no result shown. Unless noted, no stated cut-off is given here; in the data, active means inhibition above about 30%; inactive means the rest.

SMILES	CYP2C9 act	CYP2C19 inh	CYP2C9 inhib	CYP2C19 activ	PostGolgi yeast	PostGolgi ctrl
O=C(NCCCc1ccccc1)C1CCN(c2nnc(-n3cccc3)s2)CC1	0.5	35	49	0.7	-3	39*
O=C(CN(c1ccc(F)cc1)S(=O)(=O)c1ccc2c(c1)OCCO2)Nc1cccnc1	0	92*	99*	0.1	4	4
COc1ccc(OC)c(NS(=O)(=O)c2ccc(NC(=O)C3COc4ccccc4O3)cc2)c1 (configuration not stated)	0.9	57*	11	0.4	5	21
O=C(COC(=O)CNC(=O)c1ccc(Br)o1)Nc1ccc2c(c1)OCCO2	0.8	-5	19	1	-4	15
CS(=O)(=O)N1CCC(C(=O)NCC2CCCO2)CC1 (configuration not stated)	1.1	-2	-8	1	-1	6
CCOC(=O)N1CCN(Cc2cc(=O)oc3cc4c(cc23)CCC4)CC1	0.9	26	10	0.7	-8	4
O=C1C(=O)N(CCCn2ccnc2)C(c2ccccn2)/C1=C(/O)c1ccccc1 (configuration not stated)	0.5	8	49	0.9	·	·
CN(C)S(=O)(=O)N1CCN(S(=O)(=O)N(C)C)CC1	1	7	-4	0.9	-3	8
COc1ccccc1NC(=O)CC1COc2ccccc2O1 (configuration not stated)	1.2	64*	-21	0.4	4	9
Cc1ccc(/C=C2/CCc3c([nH]c4ccccc34)C2=O)cc1	0.8	63*	24	0.4	2	3
CC(C)Sc1nc(N2CCOCC2)c2c3c(sc2n1)COC(C)(C)C3	0.4	36	58*	0.6	-3	43*
Cc1ccc(S(=O)(=O)N(C)CCCC(=O)N2CCN(C=O)CC2)cc1	0.5	31	45	0.7	-1	2
CC(=O)c1ccc(C(C)(C)c2ccc(C(C)=O)s2)s1	0.5	29	50*	0.7	5	7
CCn1cc(C(=O)NCCCOC)c(=O)c2cc(S(=O)(=O)N(C)C3CCCCC3)ccc21	0.2	26	76*	0.7	-13	19
CC1(C)CC(=O)C(C(c2cccnc2)C2C(=O)CC(C)(C)CC2=O)C(=O)C1	1	-20	4	1.2	3	16
O=[N+]([O-])c1ccc2nc(-c3ccccc3)n(OCc3ccc(Cl)cc3)c2c1	0.8	13	18	0.9	-3	16
O=C(CSc1nnnn1-c1ccccc1)N1CCN(C(=O)c2ccco2)CC1	0.4	45	65*	0.5	2	11
COC(=O)c1ccccc1NS(=O)(=O)c1ccc2c3c(cccc13)C(=O)N2	0	76*	100*	0.2	·	·
COc1cc(C2C(C#N)=C(N)OC3=C2C(=O)CCC3)cc(OC)c1OC(=O)N1CCOCC1 (configuration not stated)	0.9	12	9	0.9	9	4
O=C(Nc1ccccc1)c1ccc2nc(-c3ccco3)c(-c3ccco3)nc2c1	0.3	61*	67*	0.4	3	0
CCC(=O)Nc1ccc(Oc2ccc3c(c2)C(=O)N(c2ccc(O)cc2)C3=O)cc1	0.7	77*	32	0.2	2	2
CC[N+](CC)(CC)C/C(N)=N/O	1	4	0	1	-4	-5
COc1ccc(C2(O)CCN(Cc3nnnn3Cc3ccc(C)cc3)CC2)cc1	0.4	51*	63*	0.5	9	11
Cn1nc(C(=O)NCc2ccc(F)cc2)c2ccccc2c1=O	·	·	·	·	-5	0
CCOc1ccc(-c2nnc(-c3ccccc3)n2-c2ccccc2)cc1	0.3	28	65*	0.7	7	27
SMILES	CYP2C9 act	CYP2C19 inh	CYP2C9 inhib	CYP2C19 activ	PostGolgi yeast	PostGolgi ctrl
COC(=O)C1=C(COc2ccc(F)cc2)NC(=O)NC1c1ccc(C)cc1C (configuration not stated)	1	2	-2	1	12	25
CCN1C(=O)c2cccc3cccc1c23	4.1*	40	-306	0.6	10	6
CCc1ccc(NC(=O)CCS(=O)(=O)c2cccc3nsnc23)cc1	0.2	87*	85*	0.1	6	2
Cc1sc2ncnc(SCC#N)c2c1C	1.3	2	-27	1	-6	8
CCOC(=O)Cc1csc(NC(=O)CSc2nnc(C(C)C)n2CC)n1	·	·	·	·	8	1
CN1CCN(C(=O)c2ccc(-n3cccc3)cc2)CC1	0.6	0	42	1	13	7
O=S(=O)(NCc1ccco1)c1cccc2cccnc12	·	·	·	·	-1	0
Clc1cccc(-c2nc(NCc3cccnc3)c3ccccc3n2)c1	0.6	4	37	1	27	72*
CN(CC(=O)NCc1ccco1)S(=O)(=O)c1ccc2c(c1)n(C)c(=O)c(=O)n2C	1	-10	2	1.1	-7	-3
CCOc1cc(C)nc(N2CCC(C(=O)Nc3ccccc3OCC)CC2)n1	0.8	34	24	0.7	-5	0
COC(=O)C1=CN(CC2CCCO2)C=C(C(=O)OC)C1c1ccsc1 (configuration not stated)	0.5	30	52*	0.7	-1	10
C=C(C)COc1ccc(-c2[nH]ncc2Oc2cccc(OC)c2)c(O)c1	0	93*	100*	0.1	16	30*
COc1ccc(-n2c(SCC(=O)Nc3cc(C)on3)nc3ccc(O)cc3c2=O)cc1OC	0.7	11	30	0.9	-10	-1
O=C(Nc1ccncc1)c1cc(F)cc(F)c1	0.6	86*	41	0.1	-2	3
N#Cc1c(-c2ccccc2)cc(-c2ccccc2)nc1SCc1nnc(-c2ccccc2)o1	0.3	29	70*	0.7	-4	20
O=C(NCc1ccco1)C1CC(=O)N(c2ccc(O)cc2)C1 (configuration not stated)	2.5*	-5	-147	1	-8	6
CCOC(=O)c1sc(=S)n(-c2ccc3c(c2)OCO3)c1N	1	64*	3	0.4	8	2
O=C(CSc1nnnn1-c1ccc(F)cc1)Nc1nc2ccccc2s1	1	-1	-1	1	-7	9
CCS(=O)(=O)c1nc(NC(C)=O)n[nH]1	1.1	-8	-9	1.1	18	-6
CCN1CCN(C(=O)C2CCC(CNS(=O)(=O)c3ccccc3)CC2)CC1 (configuration not stated)	1.4	-24	-41	1.2	10	14
Cc1nc2ccccc2c(=O)n1NC(=O)c1c(O)c2ccccc2n(C)c1=O	1	13	3	0.9	·	·
O=C(O)C1C2C=CC3(CN(C/C=C/c4ccccc4)C(=O)C13)O2 (configuration not stated)	0.9	-3	6	1	2	-5
COC(=O)CSCC(=O)Nc1cc2c(cc1C(C)=O)OCO2	1	11	2	0.9	4	0
